From PubChem
pPAFAH FP inh – pPAFAH (human) enzyme inhibition | Q13093 | AID 463082 | inhibition, % at 3.39 µM | 330,000 compounds, 1.5% hits | recombinant pPAFAH, FP-rhodamine probe fluorescence polarization;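 active = inhibition above the mean inhibition across the screen plus 3 SD, cut at about 25% in these data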;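 also: inhibitors block binding of the rhodamine activity-based probe so polarization drops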
Target sequence (Q13093 whole entry, looked up): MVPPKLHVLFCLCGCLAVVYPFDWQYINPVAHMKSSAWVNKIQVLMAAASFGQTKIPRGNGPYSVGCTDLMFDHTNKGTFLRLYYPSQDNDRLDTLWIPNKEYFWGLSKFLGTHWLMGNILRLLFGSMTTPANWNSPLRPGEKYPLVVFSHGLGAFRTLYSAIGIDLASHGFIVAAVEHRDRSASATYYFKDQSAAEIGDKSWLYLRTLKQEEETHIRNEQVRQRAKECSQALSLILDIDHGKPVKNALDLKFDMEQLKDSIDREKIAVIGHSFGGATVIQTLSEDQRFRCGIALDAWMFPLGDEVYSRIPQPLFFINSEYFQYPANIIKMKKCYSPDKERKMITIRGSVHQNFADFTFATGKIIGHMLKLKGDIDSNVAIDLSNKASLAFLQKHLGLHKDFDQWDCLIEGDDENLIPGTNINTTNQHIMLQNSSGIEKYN
LYPLA1 inh – counter-screen for PME1 inhibitors: inhibitors of human LYPLA1 | 320,000 compounds, 0.16% hits | O75608 | recombinant LYPLA1, FP-Rh probe fluorescence polarization | inhibition, % at 5.9 µM | AID 2174;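 active = inhibition above the mean of all tested compounds plus 3 SD, set per campaign, cut at about 14% in these data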;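 also: inhibitors block serine hydrolase probe labeling of LYPLA1 so polarization falls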
PAFAH1B3 FP inh – inhibitors of human PAFAH1B3; AID 492972; 340,000 compounds, 0.28% hits; Q15102; inhibition, % at 3.39 µM; recombinant PAFAH1B3, FP-rhodamine probe, fluorescence polarization;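 active = inhibition above the screen-wide average of all tested compounds plus 3 SD, cut at about 25% in these data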
LYPLA2 inh – LYPLA2 (human) inhibition in PME1 counter-screen. O95372. recombinant LYPLA2, FP-Rh probe fluorescence polarization. inhibition, % at 5.9 µM. 320,000 compounds, 0.38% hits;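 active = inhibition above the screen-wide mean plus 3 SD, limit set per campaign, cut at about 26% in these data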
PAFAH2 inh – inhibitors of human PAFAH2; recombinant PAFAH2, FP-rhodamine activity probe, fluorescence polarization; Q99487; inhibition, % at 3.39 µM; 340,000 compounds, 0.99% hits;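 active = inhibition above the mean over all tested compounds plus 3 SD, cut at about 30% in these data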;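 also: inhibitors block probe labeling of enzyme so polarization drops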
PAFAH1B2 inh – PAFAH1B2 (human) inhibition. 340,000 compounds, 1.2% hits. inhibition, % at 3.39 µM. AID 492953. P68402. recombinant PAFAH1B2, FP-rhodamine activity probe, fluorescence polarization;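 active = inhibition above the mean of all tested compounds plus 3 SD, cut at about 24% in these data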
Hits are given with their value; . = inactive; / = no result given. In the library only some 2.9% were active in any assay of this set; here they are far more common.

SMILES	pPAFAH FP inh	LYPLA1 inh	PAFAH1B3 FP inh	LYPLA2 inh	PAFAH2 inh	PAFAH1B2 inh
O=C(O)c1cc(-c2ccco2)nc2cc3ccccc3cc12	25.2	.	.	.	.	.
COC(=O)\C(C(C)=O)=C(/C=C/C=C/C=C/N(C)C)N(C)C	32	.	.	.	.	.
CCn1nc(NS(=O)(=O)c2ccc([N+](=O)[O-])cc2)c2cc3cccc(C)c3nc21	27.7	.	.	.	.	.
CC(=O)N1CCN(c2ccc(NC(=O)c3ccc([N+](=O)[O-])cc3Cl)cc2)CC1	.	.	.	.	.	.
CC(C)n1c(=S)[nH]c2scc(-c3cccs3)c2c1=O	32.7	.	.	.	.	.
Cc1ccc(OC(=O)c2ccc(C)c([N+](=O)[O-])c2)cn1	.	.	.	.	.	.
CCN(CC)C(=O)CSc1nc2ccccc2c(=O)n1-c1cccc(OC)c1	.	.	.	.	.	.
O=C(COC(=O)c1cc(Cl)nc(Cl)c1)NCCc1ccc(F)cc1	.	/	.	/	.	.
Cn1c(N)c(C(=O)CSc2nc(C3CC3)n(-c3ccccc3)n2)c(=O)[nH]c1=O	31.8	.	.	.	.	.
Cc1ccccc1Nc1cc2ccccc2c(=O)[nH]1	.	.	54.2	.	.	.
N#Cc1ccsc1NC(=O)CN1C(=O)NC2(CCCC2)C1=O	26.7	.	.	.	.	.
O=C(CCCN1C(=O)/C(=C/c2ccccc2)SC1=S)Nc1ccccc1O	.	.	.	.	.	.
COc1ccc(-c2cc3ccccc3oc2=O)cc1NC(=O)c1ccc([N+](=O)[O-])o1	25	.	.	.	.	.
Cc1ccc(C(=O)OCC(=O)Nc2ccccc2C(F)(F)F)cc1S(=O)(=O)N1CCCCC1	/	/	.	/	.	.
CCCc1cc(=O)[nH]c(SCC(=O)c2ccc3c(c2)OCCO3)n1	.	.	.	.	.	.
CCc1cccc(NS(=O)(=O)c2ccc3c(c2)N(C)CCO3)c1	29.9	.	.	.	.	.
COc1ccccc1OCC(=O)Nc1sc2c(c1C(N)=O)CCC2	.	/	.	/	.	.
CCOC(=O)c1c(NC(=O)C(C)Sc2cccc[n+]2[O-])sc2c1CCN(Cc1ccccc1)C2 (stereo unspecified)	33	.	.	.	.	.
Cc1cc(NC(=O)CSc2ncnc3sccc23)no1	.	.	.	.	.	.
CCC(Oc1ccccc1)C(=O)Nc1nnc(S(=O)(=O)Nc2ccccc2)s1 (stereo unspecified)	33	.	.	.	.	.
O=C(O)c1cccc(Br)c1	/	/	.	/	.	.
CCCCCCCCOC(=O)c1ccc(N)cc1	32	.	.	.	55	.
CCc1cc2c(SCC(=O)C(C#N)=C3N(C)c4ccccc4N3C)ncnc2s1	.	.	.	.	.	.
CC(=O)Nc1ccc(Nc2nc3ccccc3nc2NS(=O)(=O)c2ccc(Cl)c([N+](=O)[O-])c2)cc1	/	/	31.4	/	52.0	.
Cc1ccc(Nc2c(-c3ccccn3)nc3ccc(C)cn23)cc1	28	.	.	.	.	.
SMILES	pPAFAH FP inh	LYPLA1 inh	PAFAH1B3 FP inh	LYPLA2 inh	PAFAH2 inh	PAFAH1B2 inh
CN(C(=O)CSc1nc(-c2ccc(C(C)(C)C)cc2)c(C#N)c(=O)[nH]1)C1CCCCC1	.	.	.	.	.	31.3
O=C(COC(=O)C12CC3CC(CC(Br)(C3)C1)C2)Nc1cccc(S(=O)(=O)N2CCOCC2)c1	.	/	.	/	.	31
O=C(Cn1ccc(NC(=O)OCc2ccccc2)nc1=O)NCC1CCCO1 (stereo unspecified)	.	.	.	.	.	.
Cc1cc(C)n2nc(C(=O)Nc3cccc(S(=O)(=O)N4CCCC4)c3)nc2n1	.	.	.	.	.	.
O=C1CSC(c2cccc([N+](=O)[O-])c2)N1C1CC2CCC1C2 (stereo unspecified)	.	.	.	.	.	24
O=C(NNC(=S)Nc1cccc(C(F)(F)F)c1)c1ccc(Cl)cc1Cl	24.8	.	.	.	.	.
NC(=O)c1ncn([C@@H]2O[C@H](CNCc3cc(Cl)ccc3OCc3ccc(Cl)cc3)[C@@H](O)[C@H]2O)n1	/	/	.	/	.	28.5
O=c1cc(C(F)(F)F)[nH]c2ccc(C(F)(F)F)cc12	.	.	.	.	.	.
CCOc1ccc(NS(=O)(=O)c2ccc3c(c2)N(C(C)=O)CCO3)cc1	32.0	.	.	.	.	.
Oc1cc(NCCN2CCOCC2)cc2cccnc12	.	/	53.8	/	.	.
COc1cc(CC(NC(C)=O)C(=O)NC2CCN(C(=O)Nc3ccc(C)cc3)CC2)cc(OC)c1 (stereo unspecified)	.	.	.	.	.	.
Cc1ccc(CNn2cnnc2SCc2ccc(F)cc2)cc1	.	.	.	.	.	28
CC(C)(C)NC(=O)C1CCN(S(=O)(=O)c2ccc(Br)cc2)CC1	.	.	.	.	.	28.9
CCOC(=O)c1cc(C)sc1NC(=O)CN1CCN(C(=O)C2CCCO2)CC1 (stereo unspecified)	27.3	.	.	.	.	.
Cc1ccc(C(=O)OCC(=O)N2c3ccccc3NC(=O)C2(C)C)cc1S(=O)(=O)N1CCCCC1	.	/	.	/	.	27
c1ccc(Cc2nnc(N3CCOCC3)c3ccccc23)cc1	.	.	.	.	.	.
CCc1cc(C(=O)O)c(NC(=O)/C=C/c2ccc(OC)c(OC)c2)s1	.	.	.	.	.	24.8
CC(Oc1ccc2c(-c3ccccc3)cc(=O)oc2c1)C(=O)NC(Cc1c[nH]c2ccc(O)cc12)C(=O)O (stereo unspecified)	.	.	.	.	.	71
COc1cc2c(cc1OC)CN(S(=O)(=O)c1cccc(F)c1)CC2	.	.	.	.	.	.
Cc1ccccc1C(=O)Nc1ccc(O)cc1C(=O)O	.	.	.	.	.	.
O=C(/C=C/c1ccccc1)C1C(=O)c2ccccc2C1=O	.	.	.	.	.	.
Cc1ccc(C(=O)NCC(=O)NC2CCC(C)CC2)s1 (stereo unspecified)	.	.	.	.	.	.
CC(=O)OCC1=C(C(=O)O)N2C(=O)C(NC(=O)c3ccc(COc4ccc(Cl)cc4)o3)C2SC1 (stereo unspecified)	26.5	.	.	.	.	24.6
Brc1ccc(CSc2nnc(-c3cnccn3)n2Cc2ccco2)cc1	.	.	.	.	.	29.8
O=C(COc1ccccc1[N+](=O)[O-])N/N=C/c1ccc(O)c([N+](=O)[O-])c1	.	.	.	.	.	.
SMILES	pPAFAH FP inh	LYPLA1 inh	PAFAH1B3 FP inh	LYPLA2 inh	PAFAH2 inh	PAFAH1B2 inh
O=C(c1cc2ccccc2cc1O)N1CCCC(C(F)(F)F)C1 (stereo unspecified)	.	.	.	.	.	.
CCOc1nc(NC(=O)NS(=O)(=O)c2ccccc2F)nc(-c2ccccc2)n1	/	/	.	/	.	.
O=C1c2cccc3c([N+](=O)[O-])ccc(c23)C(=O)N1c1nccs1	.	.	32.9	.	.	.
Cc1nc(SCCc2ccccc2)[nH]c(=O)c1C	26.6	.	.	.	.	.
Cc1c(C#N)c(N)nc2c3c(sc12)NC(=O)CC3c1ccc(Cl)cc1 (stereo unspecified)	.	.	.	.	.	.
O=C(N/N=C/c1ccc([N+](=O)[O-])o1)c1sc2ccccc2c1Cl	30.5	.	.	.	.	.
Cc1ccc(S(=O)(=O)N2CCN(C(=O)c3ccccc3Cc3ccccc3)CC2)c(C)c1	.	.	.	.	.	27.4
